About 2,000 (36%) of roughly 5,500 compounds were called active. Another 18% or so got no clear call; they are omitted. Cut-off read from the data, not from the text of the source: active = normalized growth mostly below about 0.91 (no sharp cut-off); inconclusive = no clear call, values can overlap the other calls; inactive = mostly above about 0.92. This is one part of the list.
Experiment: chemical genetic growth profiling, strain panel (AID 1159580);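 note: tested at 20 µM; growth read once vehicle control cultures reached saturation at 30 °C; 1 = growth at the plate median or of vehicle wells; lower values mean less growth of the strain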
Settings: growth OD

Measured: normalized growth

COc1cc(OC)c2c(c1)O[C@H](c1cc(OC)c(OC)c(OC)c1)[C@H](OC(=O)c1cc(OC)c(OC)c(OC)c1)C2
inactive: S. cerevisiae deletion strains, locus YAL013W, strain DEP1, hits give low values 1.01 | S. cerevisiae deletion strains, locus YBR021W, strain FUR4, hits give low values 0.998 | S. cerevisiae deletion strains, locus YBR229C, strain ROT2, hits give low values 1.02 | S. cerevisiae deletion strains, locus YCL029C, strain bik1, hits give low values 1.01 | S. cerevisiae deletion strains, locus YDL035C, strain GPR1, hits give low values 0.994 | S. cerevisiae deletion strains, locus YDL074C, strain BRE1, hits give low values 0.996 | S. cerevisiae deletion strains, locus YDL101C, strain DUN1, hits give low values 1 | S. cerevisiae deletion strains, locus YDL134C, strain PPH21, hits give low values 1 | S. cerevisiae deletion strains, locus YDL185W, strain tfp1, hits give low values 1.01 | S. cerevisiae deletion strains, locus YDL192W, strain arf1, hits give low values 1 | S. cerevisiae deletion strains, locus YDR101C, strain arx1, hits give low values 0.999 | S. cerevisiae deletion strains, locus YDR150W, strain NUM1, hits give low values 1.01 | S. cerevisiae deletion strains, locus YDR162C, strain NBP2, hits give low values 1 | S. cerevisiae deletion strains, locus YDR318W, strain mcm21, hits give low values 0.997 | S. cerevisiae deletion strains, locus YDR388W, hits give low values 1 | S. cerevisiae deletion strains, locus YDR502C, strain sam2, hits give low values 0.991 | S. cerevisiae deletion strains, locus YEL061C, strain CIN8, hits give low values 1.01 | S. cerevisiae deletion strains, locus YER110C, hits give low values 1 | S. cerevisiae deletion strains, locus YER155C, strain BEM2, hits give low values 1 | S. cerevisiae deletion strains, locus YER167W, strain BCK2, hits give low values 1.02 | S. cerevisiae deletion strains, locus YGL078C, strain dbp3, hits give low values 1 | S. cerevisiae deletion strains, locus YGL086W, strain mad1, hits give low values 0.991 | S. cerevisiae deletion strains, locus YGL248W, strain PDE1, hits give low values 1.01 | S. cerevisiae deletion strains, locus YGR078C, strain PAC10, hits give low values 1.02 | S. cerevisiae deletion strains, locus YGR135W, strain pre9, hits give low values 0.994 | S. cerevisiae deletion strains, locus YGR229C, strain SMI1, hits give low values 0.993 | S. cerevisiae deletion strains, locus YGR252W, strain gcn5, hits give low values 0.933 | S. cerevisiae deletion strains, locus YHR030C, strain SLT2, hits give low values 1.01 | S. cerevisiae deletion strains, locus YHR079C, strain IRE1 (second series), hits give low values 1 | S. cerevisiae deletion strains, locus YHR094C, strain hxt1, hits give low values 0.996 | S. cerevisiae deletion strains, locus YHR129C, strain ARP1, hits give low values 1.01 | S. cerevisiae deletion strains, locus YHR200W, strain rpn10, hits give low values 0.999 | S. cerevisiae deletion strains, locus YIL066C, strain RNR3, hits give low values 0.997 | S. cerevisiae deletion strains, locus YIL073C, strain SPO22, hits give low values 0.995 | S. cerevisiae deletion strains, locus YIL125W, strain kgd1, hits give low values 1 | S. cerevisiae deletion strains, locus YIR030C, strain dcg1, hits give low values 1.01 | S. cerevisiae deletion strains, locus YJL095W, strain BCK1, hits give low values 1.01 | S. cerevisiae deletion strains, locus YJL134W, strain LCB3, hits give low values 1.01 | S. cerevisiae deletion strains, locus YJL168C, strain set2, hits give low values 1 | S. cerevisiae deletion strains, locus YJL187C, strain SWE1 (second series), hits give low values 1 | S. cerevisiae deletion strains, locus YJR043C, strain POL32, hits give low values 0.992 | S. cerevisiae deletion strains, locus YJR075W, strain HOC1, hits give low values 1 | S. cerevisiae deletion strains, locus YKL009W, strain mrt4, hits give low values 0.983 | S. cerevisiae deletion strains, locus YKL068W, hits give low values 1.01 | S. cerevisiae deletion strains, locus YKL085W, strain MDH1 (second series), hits give low values 0.993 | S. cerevisiae deletion strains, locus YKL085W, strain MDH1, hits give low values 0.993 | S. cerevisiae deletion strains, locus YKL190W, strain CNB1, hits give low values 0.998 | S. cerevisiae deletion strains, locus YKR001C, strain vps1, hits give low values 0.99 | S. cerevisiae deletion strains, locus YLR039C, strain RIC1, hits give low values 1.01 | S. cerevisiae deletion strains, locus YLR058C, strain SHM2, hits give low values 1.01 | S. cerevisiae deletion strains, locus YLR102C, strain apc9, hits give low values 1 | S. cerevisiae deletion strains, locus YLR262C, strain YPT6, hits give low values 1.02 | S. cerevisiae deletion strains, locus YLR268W, strain sec22, hits give low values 1.01 | S. cerevisiae deletion strains, locus YLR330W, strain CHS5, hits give low values 1.01 | S. cerevisiae deletion strains, locus YLR342W, strain FKS1 (second series), hits give low values 1 | S. cerevisiae deletion strains, locus YLR371W, strain rom2, hits give low values 1.01 | S. cerevisiae deletion strains, locus YLR418C, strain cdc73, hits give low values 0.973 | S. cerevisiae deletion strains, locus YML016C, strain PPZ1, hits give low values 1 | S. cerevisiae deletion strains, locus YML032C, strain rad52, hits give low values 0.992 | S. cerevisiae deletion strains, locus YML124C, strain tub3, hits give low values 1 | S. cerevisiae deletion strains, locus YMR078C, strain ctf18, hits give low values 1 | S. cerevisiae deletion strains, locus YMR223W, strain ubp8, hits give low values 0.994 | S. cerevisiae deletion strains, locus YMR263W, strain SAP30, hits give low values 1 | S. cerevisiae deletion strains, locus YMR307W, strain GAS1, hits give low values 0.951 | S. cerevisiae deletion strains, locus YNL067W, strain RPL9B, hits give low values 1.01 | S. cerevisiae deletion strains, locus YNL128W, strain TEP1, hits give low values 1.02 | S. cerevisiae deletion strains, locus YNL153C, strain GIM3, hits give low values 1.01 | S. cerevisiae deletion strains, locus YNL233W, strain BNI4, hits give low values 1 | S. cerevisiae deletion strains, locus YNL250W, strain rad50, hits give low values 1 | S. cerevisiae deletion strains, locus YNL271C, strain bni1, hits give low values 1.01 | S. cerevisiae deletion strains, locus YNL298W, strain CLA4, hits give low values 1.01 | S. cerevisiae deletion strains, locus YNL307C, strain MCK1, hits give low values 1 | S. cerevisiae deletion strains, locus YNL322C, strain KRE1, hits give low values 1 | S. cerevisiae deletion strains, locus YNR052C, strain pop2, hits give low values 1.01 | S. cerevisiae deletion strains, locus YOL006C, strain TOP1, hits give low values 0.983 | S. cerevisiae deletion strains, locus YOL012C, strain htz1 0.884 | S. cerevisiae deletion strains, locus YOL147C, strain pex11, hits give low values 0.996 | S. cerevisiae deletion strains, locus YOR061W, strain CKA2, hits give low values 1 | S. cerevisiae deletion strains, locus YOR069W, strain VPS5, hits give low values 0.999 | S. cerevisiae deletion strains, locus YOR136W, strain idh2, hits give low values 0.997 | S. cerevisiae deletion strains, locus YOR144C, strain elg1, hits give low values 1 | S. cerevisiae deletion strains, locus YOR184W, strain ser1, hits give low values 0.987 | S. cerevisiae deletion strains, locus YOR316C, strain cot1, hits give low values 1 | S. cerevisiae deletion strains, locus YPL055C, strain LGE1, hits give low values 0.989 | S. cerevisiae deletion strains, locus YPL241C, strain CIN2, hits give low values 0.986 | S. cerevisiae deletion strains, locus YPR119W, strain clb2, hits give low values 0.995 | S. cerevisiae deletion strains, locus YPR141C, strain kar3, hits give low values 1 | S. cerevisiae deletion strains, locus YPR163C, strain tif3, hits give low values 0.997 | S. cerevisiae deletion strains, locus YPR167C, strain met16, hits give low values 1.01 | S. cerevisiae deletion strains, strain wtn01, hits give low values 0.992 | S. cerevisiae strains, strain wild type, hits give low values 1.01

— PubChem BioAssay AID1159580 (chemical genetic matrix, 2015)
